Bioassay records as filed in PubChem.
Sampled rows, rich in hits. Any-hit rate of the full collection: about 1.8%.
Ba/F3 V617F tox – reduced viability of JAK2V617F-dependent Ba/F3 cells, primary screen, JAK2V617F inhibitor project, cell-based, Ba/F3 EpoR-JAK2V617F, luminescence | hit rate 1.1% among 220,000 | ATP luminescence | AID 1446, 2008 | inhibition, % at 5.6 µM;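 active = inhibition above the campaign mean plus 3 SD over all tested compounds, cut at about 24% in these data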;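 also: cytokine-independent growth of Ba/F3 cells driven by EpoR plus mutant JAK2; 0% = DMSO-treated cells and 100% = JAK inhibitor I control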
KLF5 inhibitor – KLF5 expression inhibitors, primary screen, DLD-1 cells, luminescence; DLD-1 KLF5 promoter-luciferase reporter; inhibition, % at 5 µM; hit rate 0.23% among 290,000; AID 1700, 2009;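 active = inhibition above a per-plate limit of that plate's mean compound inhibition plus 3 SD, cut at about 60% in these data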;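 also: 0% = DMSO wells and 100% = LY294002 at 200 µM; higher means less KLF5 promoter-driven luciferase light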
BaF3 parental – parental Ba/F3 cell viability inhibition, counter-screen for JAK2V617F inhibitor project, murine pro-B, CellTiter-Glo luminescence; CellTiter-Glo ATP luminescence; inhibition, % at 5.6 µM; hit rate 1.1% among 220,000;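 active = inhibition above a per-campaign cutoff, the mean inhibition of all tested compounds plus 3 SD, cut at about 27% in these data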;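 also: 0% = DMSO wells and 100% = JAK Inhibitor I control wells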
IEC-6 tox – cytotoxicity in IEC-6 intestinal epithelial cells, primary screen, cytotoxicity control for KLF5 inhibitor project, cell-based, luminescence; inhibition, % at 5 µM; IEC-6 cytotoxicity, luminescence viability; AID 1825, 2009; hit rate 0.78% among 290,000;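 also: 0% = plate median of test compound wells and 100% = cytotoxic reference compound wells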
APP 5UTR inh – inhibitors of APP translation via 5'UTR reporter, primary screen, APP 5'UTR luciferase, SH-SY5Y cells | SH-SY5Y APP 5'UTR-luciferase reporter, luminescence | inhibition, % at 2 µM | hit rate 0.82% among 190,000;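 active = inhibition above a set limit, derived from the sample mean plus 3 SD, cut at about 45% in these data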
IEC-6 cytotox cf – cytotoxic compounds in IEC-6 epithelial cells, confirmation, cytotoxicity control, cell-based, luminescence | shares compounds with IEC-6 tox | IEC-6 rat intestinal epithelial viability | inhibition, % at 5 µM | hit rate 63% among 1,900;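 also: 0% = vehicle and 100% = reference cytotoxic drug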
* hit, by the source's call; nt = no result shown. Rule as the data show it, unless noted: active = inhibition above about 22%; inactive = the rest.

SMILES	Ba/F3 V617F tox	KLF5 inhibitor	BaF3 parental	IEC-6 tox	APP 5UTR inh	IEC-6 cytotox cf
CSc1ccc(/C=C2\C(=N)N3N=C(CC(=O)N4CCCCC4)SC3=NC2=O)cc1	nt	-2	nt	-10	nt	nt
Cc1ccc(-n2nc3c(N4CCC(C(=O)NCCc5ccccc5C)CC4)nnc(C)c3c2C)cc1	nt	-2	nt	23*	nt	34*
Fc1ccc(NC(=S)N2CCOCC2)c(F)c1	nt	-11	nt	-1	nt	nt
COc1ccc(C2=Nc3cccc4cccc(c34)N2)cc1	-4	-19	-3	4	-2	nt
C=CCn1c(C)cc(C(=O)Cn2ncc(Cl)c(Cl)c2=O)c1C	6	10	-2	48*	87*	21
CC1(c2ccccc2)CC(C)(C)N2C(=O)Cc3cccc1c32 (stereo unspecified)	-1	-46	5	-1	9	nt
Cc1cc(C)c(C#N)c(N2CCN(c3ccc(F)cc3)CC2)n1	nt	3	nt	3	nt	nt
O=C(Nc1ccc(Cl)cc1)Nc1ccon1	nt	-19	nt	29*	nt	9
Cc1ccc(C)c(C2NC(=O)c3ccccc3N2)c1 (stereo unspecified)	42*	42	39*	63*	nt	51*
CSc1ccc(CNC(=O)Cc2ccc(NC(=O)C3=C(C)OCCS3)cc2)cc1	nt	-40	nt	27*	nt	35*
CC1(C)CC(=O)N(Cc2ccccc2)C(=O)C1	3	-5	4	5	-8	nt
COc1ccccc1Nc1c2ccccc2nc2ccccc12	nt	-1	nt	28*	nt	13
COc1ccc(-c2cn(-c3ccc(OC)cc3)c3[n+]2-c2ccccc2CC3)cc1	95*	-31	77*	25*	-4	26*
Cc1cc(Cl)cc(C)c1OCCn1ccnc1	nt	38	nt	44*	nt	14
CCOC(=O)c1ccc(NC(=O)Cn2ncc(Cl)c(Cl)c2=O)cc1	56*	-1	63*	35*	96*	32*
N#CC1CC(c2ccccc2)Nc2cc(Cl)ccc2N1 (stereo unspecified)	2	-64	-1	40*	nt	21
N#Cc1sc2nc(N3CCCCC3)c3c(c2c1N)CCCC3	-1	2	5	-2	9	nt
Brc1ccccc1C1=Nn2c(nnc2-c2ccccc2)SC1	37*	-5	32*	27*	2	22
Cc1nc2c(-c3ccccc3)c(C)[nH]n2c(=O)c1Cc1ccccc1	-4	-5	2	4	12	nt
Cc1cccc(C)c1NC(=O)Nc1cccs1	-2	-2	1	-2	6	nt
O=C(Nc1nnc(-c2ccc(F)cc2)o1)c1ccc(S(=O)(=O)N2CCOCC2)cc1	nt	59	nt	40*	nt	13
Cc1ccc(C(=O)OCn2ncc(Cl)c(Cl)c2=O)cc1	39*	8	56*	44*	92*	56*
COc1ccc(/C=N/OCC(=O)NCc2cccs2)c(OC)c1	-5	-17	3	-2	-16	nt
CN(Cc1cn(-c2ccccc2)nc1-c1cc2ccccc2o1)C(=O)CCC(=O)O	7	-13	7	7	-2	nt
Cc1cc(OCC(=O)OCC(=O)Nc2cc(C(F)(F)F)ccc2N2CCOCC2)ccc1Cl	1	-25	3	0	-4	nt
SMILES	Ba/F3 V617F tox	KLF5 inhibitor	BaF3 parental	IEC-6 tox	APP 5UTR inh	IEC-6 cytotox cf
COc1ccc(-n2nnnc2SCC(=O)c2cccc(OC)c2)cc1	5	3	6	2	6	nt
Brc1ccc2ncnc(Nc3cccc4ccccc34)c2c1	0	15	8	28*	-14	41*
NC(=O)c1c(NC(=O)c2ccc([N+](=O)[O-])o2)sc2c1CCCC2	nt	24	nt	100*	nt	39*
N/C(=N\O)c1cn(Cc2ccccc2Cl)c2ccccc12	nt	-26	nt	10	nt	nt
O=C(NC1CCCCC1)c1ccc([N+](=O)[O-])o1	nt	-10	nt	68*	nt	7
CCCCOc1ccc(C)cc1CN(CCO)CCO	1	-30	4	2	-13	nt
O=C(Nc1nc(-c2ccccn2)cs1)Nc1ccc(F)cc1F	nt	-3	nt	50*	nt	47*
COc1cccc(NC(=O)c2nc(S(C)(=O)=O)ncc2Cl)c1	nt	30	nt	100*	nt	17
COC(=O)CCCC(=O)NCC1(N(C)Cc2ccccc2)Cc2ccccc2C1	nt	-18	nt	-6	nt	nt
C/C(=N\NC(=O)c1cccc2ccccc12)c1ccccn1	nt	50	nt	16	nt	nt
CC(C)Sc1nnc(-c2c[nH]c3ccccc23)n1C	1	-49	10	0	nt	nt
Cc1cccc(NS(=O)(=O)c2ccc(-c3cnc(C4CC4)o3)cc2)c1C	nt	38	nt	88*	nt	58*
CCCNc1nc(-c2ccccc2)c(C(=O)OCC)cc1C#N	59*	30	58*	46*	82*	75*
CCOc1ccc(N(C)S(=O)(=O)c2ccc(-c3cc(C)no3)s2)cc1	nt	39	nt	57*	nt	38*
Cc1ccc(OCC(=O)Nc2ccccc2[N+](=O)[O-])c(Br)c1	-4	-36	4	1	-154	nt
O=C(Nc1cccnc1)c1ccc([N+](=O)[O-])o1	nt	-11	nt	76*	nt	2
Cc1cc(C)cc(NC(=O)CCn2c(=O)c3cccn3c3ccccc32)c1	nt	31	nt	40*	nt	37*
CCCCC(CC)CNC(=O)c1cc2ccccc2c(=O)o1 (stereo unspecified)	1	-32	8	0	9	nt
COc1ccc(/C=N\NC(=O)c2ccccc2F)cc1COc1ccc(F)cc1F	nt	60	nt	80*	nt	62*
O=S(=O)(c1ccc(Br)c2ccccc12)N1CCCC1	nt	-15	nt	4	nt	nt
COc1ccc(C(=O)c2ccc(N(C)C)cc2)c2ccccc12	77*	60	78*	78*	92*	58*
Cc1[nH]n(-c2ccc(Br)cc2)c(=O)c1/C=N/NC(=O)c1ccccc1	nt	44	nt	65*	nt	60*
O=C(Nc1ccc2c(c1)OCO2)c1n[nH]c(=O)c2ccccc12	-1	-57	-3	-6	nt	nt
COc1ccccc1S(=O)(=O)N1CCN(S(=O)(=O)c2ccccc2C#N)CC1	nt	-31	nt	-3	nt	nt
COc1ccc(C2=Nn3c([n+](C)c4ccccc43)SC2)cc1	100*	15	77*	30*	13	24*
CCOc1ccc(-c2[nH]ncc2-c2ccc(OC)c(OC)c2)c(O)c1	53*	47	59*	41*	70*	50*
O=C1NC2(CCCCO2)CO1 (stereo unspecified)	nt	-10	nt	2	nt	nt
Clc1ccc2c(c1)C=Nc1c(NCc3ccccc3)ncnc1O2	-2	-1	3	-1	-24	nt
